Data: PubChem BioAssay (Tox21)
Results filed as inconclusive are left out. The source made the active and inactive calls. Calls come from the whole dose curve.

target: Vitamin D3 receptor (Homo sapiens) (UniProt P11473); assay: qHTS assay to identify small molecule agonists of the vitamin D receptor (VDR) signaling pathway (AID 743222); conditions: HEK293T VDR-UAS-bla, beta-lactamase FRET ratio, 16 h; series mostly up to 63.5 µM
Description: National Center for Advancing Translational Sciences [NCATS]
NIH Chemical Genomics Center [NCGC]
U.S. Environmental Protection Agency [EPA]
National Institutes of Environmental Health Sciences [NIEHS]
National Toxicology Program [NTP]
U.S. Food and Drug Administration [FDA]
The vitamin D receptor (VDR), a member of nuclear hormone receptor superfamily, plays a critical role in calcium homeostasis and bone metabolism. It is also involved in cell differentiation and growth, and thrombogenicity.
Tox21 Assay Protocol Summary:
VDR-bla cells were dispensed at 2,000 cells/6 uL/well into black wall/clear-bottom 1536-well plates using a Multidrop Combi (Thermo Fisher Scientific, Waltham, MA) dispenser. After the assay plates were incubated at a 37C and 5% CO2 for 4 h, 23 nL of compounds dissolved in DMSO, positive controls or DMSO only was transferred to the assay plate by a Pintool station (Kalypsys, San Diego, CA). The plates were incubated at 37C and 5% CO2 for 16 h. After 1 uL of LiveBLAzerTM B/G FRET substrate was added using a Bioraptr Flying Reagent Dispenser (FRD) workstation (Beckman Coulter, Indianapolis, IN, USA), the plates were incubated at room temperature for 2 h, and fluorescence intensity was measured by an Envision plate reader (PerkinElmer, Shelton, CT).

Chain of Vitamin D3 receptor (Homo sapiens) (P11473 whole entry, looked up): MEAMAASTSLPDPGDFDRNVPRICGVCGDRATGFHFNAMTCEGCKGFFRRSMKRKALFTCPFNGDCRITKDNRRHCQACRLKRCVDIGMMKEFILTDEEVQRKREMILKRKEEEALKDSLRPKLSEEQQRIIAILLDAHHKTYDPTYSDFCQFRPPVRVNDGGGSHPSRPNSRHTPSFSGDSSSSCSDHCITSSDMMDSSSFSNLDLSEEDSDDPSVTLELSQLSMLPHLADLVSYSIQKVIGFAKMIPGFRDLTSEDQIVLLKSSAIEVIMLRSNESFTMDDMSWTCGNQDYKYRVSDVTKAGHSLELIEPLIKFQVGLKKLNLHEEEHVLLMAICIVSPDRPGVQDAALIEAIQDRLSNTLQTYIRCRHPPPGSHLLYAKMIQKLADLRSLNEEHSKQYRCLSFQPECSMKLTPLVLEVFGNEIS

SMILES | outcome
CCn1ccc(NS(=O)(=O)c2ccc(N)cc2)nc1=O | inactive
Cc1cccc2nccnc12 | inactive
CCCCOC(=O)c1ccccc1 | inactive
CC(CC=O)CCCC(C)(C)O (stereo not given) | inactive
Nc1cccc(O)c1 | inactive
CO[C@@H]1[C@@H](OC(N)=O)[C@@H](O)[C@H](Oc2ccc3c(O)c(NC(=O)c4ccc(O)c(CC=C(C)C)c4)c(=O)oc3c2C)OC1(C)C | inactive
OC[C@H](Cc1cccc(O)c1)[C@H](CO)Cc1cccc(O)c1 | inactive
Cc1cc(NC(=O)C2=C(O)c3ccccc3S(=O)(=O)N2C)no1 | inactive
Nc1nnc(-c2cccc(Cl)c2Cl)c(N)n1 | inactive
C=C(C)C(=O)OCCOP(=O)(O)OCCOC(=O)C(=C)C | inactive
C=C1CC/C=C(\C)CC[C@@H]2[C@@H]1CC2(C)C | inactive
CCCCOCCOC(=O)COc1nc(Cl)c(Cl)cc1Cl | inactive
CN(C)C(=O)CNC(=O)Cc1ccccc1 | inactive
CCCCCCCCCCl | inactive
O=C(O)Cc1ccc(Cl)cc1Cl | inactive
CC(C)=O | inactive
O=C(OCC(O)CO)c1ccccc1Nc1ccnc2c(C(F)(F)F)cccc12 (stereo not given) | inactive
CCCCNc1ccc(C(=O)OCCN(C)C)cc1 | inactive
CC(C)(C)c1n[nH]c(=S)n(N)c1=O | inactive
Nc1ccc2cc(S(=O)(=O)O)cc(O)c2c1 | inactive

SMILES | outcome
CCOCCOC(=O)/C=C/c1ccc(OC)cc1 | inactive
COc1cc(C(=S)N2CCOCC2)cc(OC)c1OC | inactive
CC(C)N(c1ccccc1)C(C)C | inactive
CCCCC(CC)COCCO (stereo not given) | inactive
COc1ccc(S(=O)(=O)N2c3ccc(Cl)cc3[C@@](O)(c3ccccc3Cl)[C@H]2C(=O)N2CCC[C@@H]2C(N)=O)cc1OC | inactive
CC(C)CC(=O)O | inactive
CCC(CC)CO | inactive
Brc1ccc(-c2ccccc2)cc1 | inactive
CCOC(=O)CC(=O)c1ccccc1 | inactive
COc1cc2c(cc1OC)[C@@H]1CC(=O)[C@@H](CC(C)C)CN1CC2 | inactive
C[C@H](N)[C@H](O)c1cccc(O)c1 | inactive
OCCN(CCO)c1cccc(Cl)c1 | inactive
CC[C@H](C)C(=O)O[C@H]1C[C@H](O)C=C2C=C[C@H](C)[C@H](CC[C@@H](O)C[C@@H](O)CC(=O)O)[C@H]21 | inactive
C=CC(OCC)OCC | inactive
N[C@@H](CCC(=O)Nc1ccc([N+](=O)[O-])cc1)C(=O)O | inactive
O=C(CCNNC(=O)c1ccncc1)NCc1ccccc1 | inactive
CCCCN | inactive
Cc1ccc(C=O)cc1C | inactive
COCCc1ccc(OCC2CO2)cc1 (stereo not given) | inactive
CC/C=C\CC1=C(C)CCC1=O | inactive
